Our source for the Potency, activity change, positive = activation and outcome values is PubChem BioAssay (Tox21).

Where “and” joins values, the source holds several entries; their conditions need not be identical. Equal entries are not always repeated. Results filed as inconclusive are left out. More than one record can exist for a structure, and the calls need not agree. Calls of active or inactive are those of the source. Unless noted, the call rests on the fitted dose curve; in most records, active means well fitted curve in the direction sought with a large enough effect in the repeat runs; inconclusive means weak or mixed curves; inactive means no such curve, though single readings can be large; an effect the other way counts as inactive or inconclusive.

Test [1] is described as follows: qHTS assay to identify small molecule agonists of the constitutive androstane receptor (CAR) signaling pathway - cell viability counter screen (AID 1224836). Further: nearly all actives have a fitted effect of over 45% in size. The essentials:
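Double-stable HepG2 hepatoma cells (hCAR plus CYP2B6-2.2kb) are treated for 23 h at 37 C with test compounds in 15-point concentration series. PK11195 at 0.75 uM final is co-added. Cell viability is quantified by CellTiter-Fluor.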
On the technique in general: qHTS replaces the single test concentration by a dilution series.

Test [2] in a line: qHTS assay to identify small molecule antagonists of the constitutive androstane receptor (CAR) signaling pathway - cell viability counter screen (AID 1224837). Further: nearly all actives have a fitted effect of over 45% in size. Further: potency means the concentration at half of the fitted maximal effect. The essentials: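 In quantitative HTS format, compounds at 15 concentrations were applied to HepG2 cells double-transfected with hCAR and CYP2B6-2.2kb under 50 nM CITCO stimulation; live-cell protease activity was read after 23 hr via CellTiter-Fluor.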

The target of test [3] is Nuclear receptor subfamily 1 group I member 3 (Homo sapiens) (UniProt Q14994). Nature of the test: qHTS assay to identify small molecule antagonists of the constitutive androstane receptor (CAR) signaling pathway (AID 1224838). Further: nearly all actives have a fitted effect of over 40% in size. Further: potency means the concentration at half of the fitted maximal effect. Put shortly:
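CITCO-stimulated (50 nM final) HepG2 cells stably transfected with hCAR and CYP2B6-2.2kb luciferase were exposed to compounds at 15 concentrations for 24 h at 37 C/5% CO2. A luciferase reagent was added and luminescence recorded after 30 min.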

Test [4] shares this target. Nature of the test: qHTS assay to identify small molecule agonists of the constitutive androstane receptor (CAR) signaling pathway (AID 1224839). Further: nearly all actives have a fitted effect of over 15% in size. Further: potency means the concentration at half of the fitted maximal effect.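 On activation: HepG2 cells stably carrying human CAR and a CYP2B6 luciferase reporter.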 Put shortly:
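Readout: firefly luciferase luminescence via ONE-Glo. System: HepG2 double-stable for hCAR and CYP2B6-2.2kb. Conditions: 15-point compound titration, PK11195 at 0.75 uM final, 24 h incubation.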

A short description of test [5]: qHTS assay to identify small molecule antagonists of the estrogen related receptor signaling pathway with the pleiotropic PPARgamma coactivator (PGC) from Tox21 10K library - cell viability counter screen (AID 1224840; active means well fitted cell-killing curve with a large enough effect in the repeat runs, not every such curve was filed as active; further: nearly all actives have a fitted effect of over 40% in size). The essentials: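 Viability counter screen, PGC/ERR cells: 17.5 h compound exposure at 37 C, CellTiter-Fluor fluorescence endpoint.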
Test [6] in a line: qHTS assay to identify small molecule antagonists of the estrogen related receptor signaling pathway with the pleiotropic PPARgamma coactivator (PGC) from Tox21 10K library (AID 1224841; call rule not given here; further: actives are mostly falling curves and most rising ones were filed inactive; nearly all actives have a fitted effect of over 50% in size; further: potency means the concentration at half of the fitted maximal effect). The essentials: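 In the PGC/ERR line, DMSO solutions of test chemicals are pin-delivered to 2,000 cells/well six hours after dispensing. Following eighteen hours' incubation, One-Glo reagent is added and luminescence recorded.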

Test [7] in a line: qHTS assay to identify small molecule agonists of the estrogen related receptor signaling pathway with the pleiotropic PPARgamma coactivator (PGC) from Tox21 10K library (AID 1224842). Further: nearly all actives have a fitted effect of over 15% in size. The essentials: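 PGC/ERR reporter cell line, 2,000 cells per well, incubated 6 h at 37 C before 23 nL compound in DMSO was added. After 18 h at 37 C, One-Glo luminescence read following 30 min at room temperature.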

The target of test [8] is Thyrotropin receptor (Homo sapiens) (UniProt P16473). In words: qHTS assay to identify small molecule agonists of the thyroid stimulating hormone receptor (TSHR) signaling pathway (AID 1224843; calls by dose curve; further: nearly all actives have a fitted effect of over 45% in size; further: potency means the concentration at half of the fitted maximal effect). The essentials: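 Agonist-mode screen: TSHR HEK293 cells received test chemicals for half an hour at room temperature, then HTRF cAMP detection reagents for one hour prior to fluorescence measurement. Each chemical ran as a 15-concentration series, triplicated.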

Test [9] can be described thus: qHTS assay to identify small molecule agonists of the hypoxia (HIF-1) signaling pathway - cell viability counter screen (AID 1224844; calls by dose curve; further: nearly all actives have a fitted effect of over 50% in size; further: potency means the concentration at half of the fitted maximal effect). Put shortly:
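Same wells as the HIF-1 reporter screen; ME-180 cells carrying HRE-bla, 17 hr treatment at 37C; CellTiter-Glo luminescence read after 30 min at room temperature.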

The nature of test [10]: qHTS assay to identify small molecule antagonists of the estrogen related receptor (ERR) signaling pathway from Tox21 library (AID 1224848). Further: nearly all actives have a fitted effect of over 50% in size. Further: potency means the concentration at half of the fitted maximal effect. Put shortly:
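Quantitative high-throughput format: ERR reporter cells (2,000/well) pre-incubated 6 h, treated 18 h at 37 C with compounds in DMSO alongside positive and negative controls, then read by ONE-Glo luminescence.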

Test [11] is described as follows: qHTS assay to identify small molecule agonists of the estrogen related receptor (ERR) signaling pathway from Tox21 library (AID 1224849; calls by dose curve; further: nearly all actives have a fitted effect of over 15% in size). The conditions noted are these: ERR reporter cell line, ONE-Glo luciferase, 18 h; at 92.4 µM (top of the series) unless noted. Put shortly: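 Reporter cells (ERR, NTP source) treated with Tox21 10K compounds 18 h, 37 C. Readout: ONE-Glo luminescence, 30 min RT.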

Test [12] is described as follows: qHTS RealTime-Glo MT Cell Viability Assay in HEK293 cells - 32 hour (AID 1224868). Further: nearly all actives have a fitted effect of over 50% in size. Further: potency means the concentration at half of the fitted maximal effect. The essentials: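 HEK293 cells were seeded at 600 cells/well together with NanoLuc luciferase and cell-permeant prosubstrate, preincubated 5 h at 37 C/5% CO2, then given compound in DMSO by pintool. Luminescence from viable-cell prosubstrate reduction was read repeatedly over 40 h.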

The nature of test [13]: A CellTox Green Cytotoxicity Assay to monitor cytotoxicity in HEK293 cells - 0 hour (AID 1224869). Further: nearly all actives have a fitted effect of over 50% in size. The essentials:
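Homogeneous no-lysis format: HEK293 cell suspension mixed with CellTox Green reagent, seeded, incubated 5 h at 37 C/5% CO2, then dosed by pintool with compound in DMSO.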

Test [14] concerns the target Luciferin 4-monooxygenase (Photinus pyralis) (UniProt P08659). In words: qHTS assay to identify small molecule inhibitors of firefly luciferase (AID 1224835). Further: nearly all actives have a fitted effect of over 25% in size. Further: potency means the concentration at half of the fitted maximal effect. The essentials: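 Biochemical qHTS: compounds run as interplate titrations against purified firefly enzyme, with D-luciferin and ATP each at its KM concentration. Light output recorded by CCD imaging.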
The nature of test [15]: qHTS assay to identify small molecule agonists of H2AX (AID 1224845; active means well fitted activation curve with a large enough effect in the signal ratio in the repeat runs, not every such curve was filed as active; the % refers to the signal ratio; further: potency means the concentration at half of the fitted maximal effect). Put shortly:
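Wild-type CHO-K1 cells, plated overnight, exposed 3hr at 37C to 15 concentrations (0.76% DMSO final). Lysed, then HTRF anti-pH2AX (S139) cryptate and anti-H2AX-d2 antibodies, 24 hr room temperature; 665/620 nm emission read.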

Test [16] is described as follows: qHTS assay to identify small molecule agonists of the hypoxia (HIF-1) signaling pathway (AID 1224846; active means well fitted activation curve with a large enough effect in the signal ratio in the repeat runs, not every such curve was filed as active; the % refers to the signal ratio). Put shortly:
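In ME-180 cells bearing an HRE-bla construct, 17 h treatment with DMSO-dissolved compounds at 37C was followed by CCF4-AM loading to quantify reporter induction.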

The nature of test [17]: qHTS assay to identify small molecule agonists of H2AX - cell viability counter screen (AID 1224847; calls by dose curve; further: nearly all actives have a fitted effect of over 30% in size; further: potency means the concentration at half of the fitted maximal effect). Put shortly:
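For this counter screen, overnight-attached CHO-K1 cells received test compounds (15 concentrations, 0.76% DMSO final); 3 hr later at 37C, CellTiter-Glo reagent was added and luminescence recorded after 30 min at room temperature.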

Test [18] can be described thus: qHTS RealTime-Glo MT Cell Viability Assay in HepG2 cells - 24 hour (AID 1224867). Further: nearly all actives have a fitted effect of over 50% in size. Further: potency means the concentration at half of the fitted maximal effect. Put shortly: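 HepG2 cells were seeded at 600 cells/well together with NanoLuc luciferase and a cell-permeant prosubstrate, preincubated 5 h at 37 C/5% CO2, then pin-dosed with compounds in DMSO. Nonlytic luminescence from viable cells was read at each time point.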
Test [19] is described as follows: qHTS RealTime-Glo MT Cell Viability Assay in HepG2 cells - 40 hour (AID 1224870). Further: nearly all actives have a fitted effect of over 50% in size. Further: potency means the concentration at half of the fitted maximal effect. Put shortly:
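HepG2 cells (600/well) mixed with RealTime-Glo MT reagent, settled 5 h at 37 C/5% CO2 before compound addition. Nonlytic NanoLuc luminescence from viable-cell prosubstrate reduction read repeatedly during 40 h treatment at 37 C.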
On the % scale 0 is the no-effect control and ±100 the full control effect.

Nuclear receptor subfamily 1 group I member 3 (Homo sapiens), sequence (Q14994 whole entry, looked up): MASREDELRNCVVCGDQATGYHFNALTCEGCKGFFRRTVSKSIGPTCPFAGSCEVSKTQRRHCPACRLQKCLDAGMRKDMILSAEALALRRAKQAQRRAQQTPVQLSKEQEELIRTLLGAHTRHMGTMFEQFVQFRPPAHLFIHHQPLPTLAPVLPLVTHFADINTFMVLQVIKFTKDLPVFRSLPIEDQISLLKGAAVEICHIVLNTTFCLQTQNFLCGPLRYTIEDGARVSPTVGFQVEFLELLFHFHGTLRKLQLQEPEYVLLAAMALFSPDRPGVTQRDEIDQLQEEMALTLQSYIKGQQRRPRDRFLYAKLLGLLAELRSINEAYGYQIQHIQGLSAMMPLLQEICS
Luciferin 4-monooxygenase (Photinus pyralis), sequence (P08659 whole entry, looked up): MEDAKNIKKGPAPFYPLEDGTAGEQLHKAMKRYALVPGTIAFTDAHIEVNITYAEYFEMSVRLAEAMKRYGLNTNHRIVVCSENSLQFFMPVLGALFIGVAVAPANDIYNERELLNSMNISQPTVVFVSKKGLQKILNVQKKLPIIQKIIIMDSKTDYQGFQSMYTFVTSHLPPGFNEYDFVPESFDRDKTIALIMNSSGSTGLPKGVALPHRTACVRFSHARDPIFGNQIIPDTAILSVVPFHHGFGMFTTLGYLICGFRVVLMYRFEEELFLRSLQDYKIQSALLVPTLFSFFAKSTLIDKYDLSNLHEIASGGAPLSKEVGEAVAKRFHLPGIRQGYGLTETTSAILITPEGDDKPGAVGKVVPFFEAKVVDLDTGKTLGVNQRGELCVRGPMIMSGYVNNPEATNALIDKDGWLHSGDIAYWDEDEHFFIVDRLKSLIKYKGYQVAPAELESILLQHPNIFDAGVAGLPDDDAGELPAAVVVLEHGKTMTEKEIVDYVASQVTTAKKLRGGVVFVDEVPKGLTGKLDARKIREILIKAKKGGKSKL
Thyrotropin receptor (Homo sapiens), sequence (P16473 whole entry, looked up): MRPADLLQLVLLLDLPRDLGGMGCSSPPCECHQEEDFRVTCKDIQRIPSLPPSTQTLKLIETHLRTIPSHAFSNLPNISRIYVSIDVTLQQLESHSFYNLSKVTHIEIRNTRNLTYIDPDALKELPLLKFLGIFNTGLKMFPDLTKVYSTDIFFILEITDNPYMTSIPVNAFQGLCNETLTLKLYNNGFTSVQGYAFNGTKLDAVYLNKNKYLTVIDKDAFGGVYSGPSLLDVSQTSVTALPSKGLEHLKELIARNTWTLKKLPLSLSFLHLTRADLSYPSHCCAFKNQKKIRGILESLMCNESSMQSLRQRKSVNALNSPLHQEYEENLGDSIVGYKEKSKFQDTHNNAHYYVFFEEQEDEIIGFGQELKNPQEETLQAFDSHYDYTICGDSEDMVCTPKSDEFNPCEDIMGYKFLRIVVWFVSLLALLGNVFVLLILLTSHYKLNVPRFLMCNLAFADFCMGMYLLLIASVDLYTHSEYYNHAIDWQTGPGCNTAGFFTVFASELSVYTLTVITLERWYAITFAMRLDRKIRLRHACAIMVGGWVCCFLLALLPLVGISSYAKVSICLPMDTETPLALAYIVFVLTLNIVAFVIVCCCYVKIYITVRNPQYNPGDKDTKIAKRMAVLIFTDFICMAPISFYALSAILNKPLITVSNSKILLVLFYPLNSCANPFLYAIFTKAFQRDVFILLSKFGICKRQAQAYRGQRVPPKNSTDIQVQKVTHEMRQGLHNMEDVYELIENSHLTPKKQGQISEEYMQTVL

For `O=c1c(C2CC(c3ccc(-c4ccc(Br)cc4)cc3)Cc3ccccc32)c(O)sc2ccccc12` (stereo not drawn), the Potency entry in test [1], in test [2], in test [3], in test [4], in test [5] and in [7] was “inactive” throughout. For the same molecule, the Potency entry in test [8], in [12] and in test [13] was “inactive” in each case. For the same molecule, the Potency in test [6] is 11.9 µM (active); in test [9] it was 15.1 µM (active); in test [10], 7.5 µM (active). In addition, the activity change, positive = activation in test [11] is -54.2% [at 42.5 µM] (inactive).
Regarding `CN(C)[C@@H]1C(=O)C(C(N)=O)=C(O)[C@@]2(O)C(=O)C3=C(O)c4c(O)ccc(Cl)c4[C@@](C)(O)[C@H]3C[C@@H]12`, the Potency entry in [14], in test [5], in test [8], in test [9], in test [15] and in test [17] was “inactive” each time. For the same molecule, the Potency entry in test [18], in [13] and in [19] was “inactive” throughout. Also, in test [16], the outcome was inactive.
Regarding `Clc1ccc(C(c2ccccc2Cl)C(Cl)(Cl)Cl)cc1` (stereo not drawn), the Potency entry in test [1], in test [2], in test [3], in [5], in [7] and in [18] was “inactive” in each case. Moreover, the Potency result in [13] and in test [19] was “inactive” each time. For the same molecule, the Potency in [4] is 6.9 µM (active) and 1.6 µM (active); in test [6], 61.5 µM (active); in test [17], 101 µM (active) and 66.2 µM (active); in test [10], 61.5 µM (active) and 40.2 µM (active); in test [12] it was 49.3 µM (active) and inactive.
For `CCOP(=S)(OCC)SCCS(=O)(=O)CC`, the Potency entry in [14], in test [1], in test [2], in [5], in test [9] and in test [17] was “inactive” throughout. Also, the Potency result in [10], in test [18], in [12], in test [13] and in test [19] was “inactive” throughout. Besides, the molecule was classed as inactive in test [16].
For `O=C(CBr)c1ccc(O)cc1`, the Potency entry in test [1], in test [2], in test [6], in [7], in test [9] and in test [17] was “inactive” each time. Besides, the Potency entry in test [18], in [13] and in [19] was “inactive” throughout. In addition, the molecule was called inactive in test [16].
Regarding `CC(C)(C)c1ccc(CSc2cnn(C(C)(C)C)c(=O)c2Cl)cc1`, the Potency entry in test [3], in test [4], in [5], in [7], in test [13] and in [19] was “inactive” each time. The results for the Potency in [6] and in [10] were 0.0049 µM (active) and 0.0054 µM (active), respectively. Also, the molecule was classed as inactive in test [16]. Moreover, the activity change, positive = activation in test [11] is -52.9% (inactive).
For the molecule `CCOP(=O)(NC(C)C)Oc1ccc(SC)c(C)c1` (stereo not drawn), the Potency entry in test [9], in test [15], in test [18], in test [13] and in test [19] was “inactive” in each case. Besides, the Potency in test [12] is 12.3 µM (active).
Take `N#CCCC(Br)(C#N)CBr` (stereo not drawn): the Potency is 35.6 µM (active) in test [14]; 61.1 µM (active) in [2]; 68.6 µM (active) in [3]; 4.86 µM (active) in test [8]; 19.5 µM (active) in [9]; 35.7 µM (active) in test [15]. The Potency in test [17] was 127 µM (active); in test [18] it was 38.9 µM (active); in test [12], 21.9 µM (active); in test [19], 38.9 µM (active). Further, the Potency entry in [4] and in [13] was “inactive” throughout. The activity change, positive = activation in [11] is -45.2% (inactive).
In the case of `CSCCCN=C=S`, the Potency entry in test [5], in test [6], in test [7], in [8], in test [17] and in [10] was “inactive” in each case. The Potency entry in test [18], in [13] and in [19] was “inactive” in each case. The activity change, positive = activation in test [11] was -13.5% (inactive).
As for `CC1(C)CC/C(=C/c2ccc(Cl)cc2)C1(O)Cn1cncn1` (stereo not drawn), the Potency entry in test [14], in [3], in test [4], in test [18] and in test [19] was “inactive” throughout. Further, the Potency in test [2] is 68.2 µM (active).
As for `Oc1cc(Cl)c(Cl)c(Cl)c1`, the Potency result in test [14], in [4], in [7], in [8], in [9] and in test [15] was “inactive” each time. Also, the Potency result in test [18], in test [13] and in test [19] was “inactive” throughout. Further, the Potency in test [6] was 36.6 µM (active); in [10], 29.1 µM (active). The activity change, positive = activation in [11] was -65.2% (inactive).
Turning to `Nc1ccc([N+](=O)[O-])cc1Cl`, the Potency entry in test [2], in test [3], in test [5], in [8], in [9] and in test [15] was “inactive” in each case. In addition, the Potency entry in [17], in test [18], in [12], in [13] and in test [19] was “inactive” throughout. In addition, in test [16], the molecule was called inactive.
With `Oc1c(Cl)c(Cl)cc(Cl)c1Cl`, the Potency in [14] was 87 µM (active); in [6], 53 µM (active); in test [17], 87.3 µM (active); in [10], 37.5 µM (active); in test [12], 47.6 µM (active). In addition, the Potency result in [3], in test [4], in test [7], in test [8], in test [9] and in test [15] was “inactive” in each case. For the same molecule, the Potency entry in test [18], in test [13] and in test [19] was “inactive” in each case. Moreover, in test [16], the molecule was called inactive. For the same molecule, the activity change, positive = activation in [11] is -59.9% (inactive).
On to `CCc1cc(C)cc(CC)c1-c1c(OC(=O)C(C)(C)C)n2n(c1=O)CCOCC2`, for which the Potency entry in [14], in test [1], in test [5], in test [7], in test [8] and in [9] was “inactive” each time. The Potency entry in [15], in [17], in test [10], in test [18], in test [12] and in test [13] was “inactive” each time. The Potency entry in test [19] was “inactive”. In [6], the Potency is 8.63 µM (active). Moreover, the molecule was classed as inactive in test [16].
